Values without a mark were called inactive. How the calls were made is not given here.

Chain of Pantothenate synthetase (Mycobacterium tuberculosis (strain ATCC 25618 / H37Rv)) (P9WIL5 whole entry, looked up): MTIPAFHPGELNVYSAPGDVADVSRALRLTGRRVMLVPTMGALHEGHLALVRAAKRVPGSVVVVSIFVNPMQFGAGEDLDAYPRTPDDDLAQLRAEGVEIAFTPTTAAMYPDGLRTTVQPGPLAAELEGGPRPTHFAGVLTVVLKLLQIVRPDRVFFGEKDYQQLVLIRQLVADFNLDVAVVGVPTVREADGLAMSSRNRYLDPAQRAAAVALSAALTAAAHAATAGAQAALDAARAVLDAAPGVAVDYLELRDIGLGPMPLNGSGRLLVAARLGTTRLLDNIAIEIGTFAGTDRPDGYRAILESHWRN

This assay has as its target Pantothenate synthetase (Mycobacterium tuberculosis (strain ATCC 25618 / H37Rv)) (UniProt P9WIL5). The assay is described as follows: Recombinant Mtb pantothenate synthetase (PanC) inhibitors, coupled enzyme, confirmatory (AID 375).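 Further: 0% = full reaction with vehicle and 100% = no enzyme background.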 The settings on record: coupled enzyme assay; at 10 µM, stronger effect = higher value.
On to `CC(=O)Nc1ccc(S(=O)(=O)N2CCSC2c2ccccc2)cc1` (stereo not given), for which the inhibition was 7%.
For `Cc1cc(NC(=O)NC(=O)c2cccc(OC(F)(F)C(F)F)c2)n[nH]1`, the inhibition is 3%.
Then `CCN(CC)CCOC(=O)C(c1ccccc1)c1ccccc1`, with 0%; and `CCN1C(=O)N(CC)C2C1N(C(C)=O)C(=O)N2C(C)=O` (stereo not given), with 0%.
For the molecule `O=C(c1ccc2c(c1)OCCO2)C1CCN(C(=O)c2ccc(F)cc2)CC1`, the inhibition was 0%.
For the molecule `CN(C)C(=O)COc1ccc2cc(-c3ccccc3)c(=O)oc2c1`, the inhibition was 1%.
Under `c1cncc(-c2nc3c4ccccc4nc(N4CCC(N5CCCCC5)CC4)n3n2)c1` stands 0%; under `Cc1cc(C)n(C(=O)CNC(=O)C2COc3ccccc3O2)n1` (stereo not given), 1%.
Under `CCCCN(C)Cc1c(C)[nH]c2c(Cl)cccc2c1=O` stands 5%.
Under `O=C(C1CCN(S(=O)(=O)Cc2ccccc2)CC1)N1CCN(c2ncccn2)CC1` stands 0%; under `CC(C)NC(=O)CSc1nnc(-c2ccc(C(C)(C)C)cc2)n1C`, 1%; under `CSc1cccc(NC(=O)CN(C)S(=O)(=O)c2ccccc2)c1`, 0%.
For `CCCCc1nc2n[nH]c(N)c2c2c1CCCC2`, the inhibition was 0%.
Then `CCN1CCCC1CN=Cc1c(O)n(-c2ccccc2)c(=O)c2ccccc12` (stereo not given), with 0%; and `Cc1ccccc1-c1nc2ccccc2c(=O)n1C1CCS(=O)(=O)C1` (stereo not given), with 0%; and `CCN1CCN(c2ncc(C(=O)N3CCN(c4ccccc4OC)CC3)c3ccccc23)CC1`, with 3%.
Then `Cc1cc(C(=O)Nc2sc3c(c2C#N)CCCCC3)cs1`, with 0%.
`CSCCC(N=CC1=C(O)CC(C)(C)CC1=O)C(=O)O` (stereo not given): the inhibition is 2%.
As for `CCOC(=O)c1cn(CC)c2cc(N3CCOCC3)c(F)cc2c1=O`, the inhibition is 0%.
Then `Cc1cc(C)nc(N2CCC(C(=O)Nc3ccc(Oc4ccccc4)cc3)CC2)n1`, with 0%.
Under `O=C(CSc1nnc(CNC(=O)c2cccs2)o1)NCCc1ccccc1` stands 0%; under `O=C1CCCC2=C1C(c1ccc(Br)cc1)c1c([nH]c(=S)[nH]c1=O)N2` (stereo not given), 0%.
Then `CCOc1ccc(C(=O)N(CN2CCCC2=O)c2ccc(C)cc2)cc1`, with 0%.
In the case of `CCN1CCN(c2cc3c(cc2F)c(=O)c(C(=O)O)cn3C2CC2)CC1`, the inhibition was 0%.
Then `Cc1cccc(N2CCN(C(=O)c3cc4c(=O)[nH]c5ccccc5c4n3C)CC2)c1C`, with 7%.
Then `CCC1CCCCN1C(=O)Cn1c(C(=O)OC)cc2sc(Cl)cc21` (stereo not given), with 0%.
Take `CCOC(=O)c1sc(NC(=O)c2c(C)nn(Cc3ccccc3)c2C)cc1C`: the inhibition was 0%.
Under `O=C(CN1CCN(Cc2ccccc2)CC1)NCC1COc2ccccc2O1` (stereo not given) stands 0%; under `CCOC(=O)C(C(=O)OCC)C(C)C#CCN1CCCCC1` (stereo not given), 4%; under `CC(C)=CC(=O)OCC(=O)NC(=O)NC(C)(C)C`, 0%.
`O=C(OCC(=O)c1c[nH]c2ccccc12)C1=COCCO1`: the inhibition is 0%.
For the molecule `O=C(CSc1nnnn1-c1ccccc1Cl)Nc1ccc2c(c1)OCCO2`, the inhibition was 8%.
With `O=C1NC(c2cccnc2)C(C(=O)c2cccs2)C(O)(C(F)(F)F)N1` (stereo not given), the inhibition was 6%.
Consider `CC1=Nn2c(nnc2-c2cc(-c3ccccc3)n[nH]2)SC1`, for which the inhibition was 0%.
Then `CCCCn1c(NCc2ccccc2O)nc2ccccc21`, with 0%; and `O=C(O)C1CSC2c3ccccc3C(=O)N12` (stereo not given), with 0%; and `COc1ccc(-n2c(SCCC(=O)O)nnc2-c2ccncc2)cc1`, with 5%.
Then `CC(C)C(NC(=O)OCc1ccccc1)C(=O)OCC(=O)NCc1ccco1` (stereo not given), with 7%; and `NC(=O)CN1C(=O)C(O)(CC(=O)c2ccccc2O)c2ccccc21` (stereo not given), with 0%; and `CCC(=O)Oc1ccc(C(CC)C(CC)c2ccc(OC(=O)CC)cc2)cc1` (stereo not given), with 0%.

As usually defined, the inhibition is the share of the control response that was lost under treatment.

These data come from PubChem BioAssay.
